From PubChem BioAssay come the findings set out here.

Assay [1] can be described thus: anti-His antibody binders, primary screen, artefact control for SMM control protein annotation, biochemical, small-molecule microarray, 635 nm fluorescence (AID 1128).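 Further: score merges feature fluorescence with signal-to-noise for each printed compound spot.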 The following applies: anti-His Alexa647 antibody binding, higher = more signal.
Assay [2] concerns Human papillomavirus type 1a E7 protein (residues 1-88). The assay is described as follows: HPV1a E7 small-molecule binders, primary screen, biochemical, small-molecule microarray, residues 1-88, 635 nm (AID 1129). The following applies: small-molecule microarray binding, fluorescence 635 nm; higher = more signal.
Assay [3] addresses Focal adhesion kinase 1 (Homo sapiens) (UniProt Q05397). Kind of assay: small-molecule microarray binders of FAK, primary screen, biochemical, 635/667 nm fluorescence, BSA, DTT (AID 1130).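 Further: composite of spot emission at 667 nm and signal to noise over triplicate slides.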 To be noted: PTK2 binding, 635 nm fluorescence, higher = more signal.
Assay [4] relates to Fibrinogen (Alexa647-labelled). The assay is described as follows: fibrinogen binders on compound microarrays, profiling panel, artefact control for SMM control-protein annotation, biochemical, small-molecule microarray, 635/667 nm fluorescence (AID 1131).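 Further: z-score merges 667 nm fluorescence with per-spot signal-to-noise over triplicate slides.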 The following applies: fibrinogen-A647 binding fluorescence, higher = more signal.
Assay [5] has as its target Follistatin (Homo sapiens) (UniProt P19883). The assay is described as follows: follistatin binders on small-molecule microarrays, primary screen, biochemical, small-molecule microarray, 635/667 nm fluorescence (AID 1132). To be noted: FST binding, 635 nm fluorescence, higher = more signal.
For assay [6], the target named is Fibroblast growth factor 2 (Homo sapiens) (UniProt P09038). Kind of assay: FGF2 binders on small-molecule microarrays, primary screen, biochemical, small-molecule microarray, 635/667 nm fluorescence (AID 1133). To be noted: small-molecule microarray binding, FGF2, fluorescence 635/667; higher = more signal.
Assay [7] is described as follows: mitochondrial membrane potential change in A549 cells, profiling panel, cell-based, JC-1 fluorescence, basal, 24 h, 100 nL (AID 1138).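 Further: A549 lung adenocarcinoma cells under basal conditions with no added stimulus; test concentration not given here.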 To be noted: higher = more signal.
Assay [8] deals with Lefty1. The assay is described as follows: Lefty1 binders on small-molecule microarrays, primary screen, biochemical, small-molecule microarray, 635/667 nm fluorescence (AID 1139). The following applies: small-molecule microarray binding, fluorescence 635/667; higher = more signal.
For assay [9], the system named is wheat germ agglutinin (Triticum aestivum), Alexa647-labelled. The assay is described as follows: wheat germ agglutinin binders on compound microarrays, profiling panel, artefact control for SMM control-protein annotation, biochemical, small-molecule microarray, 635/667 nm fluorescence (AID 1140).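 Further: score merges 667 nm feature emission with signal to noise over triplicate slides.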 To be noted: WGA-A647 binding, 635 nm fluorescence, higher = more signal.

For assay [10], the target named is Luciferin 4-monooxygenase (Photinus pyralis) (UniProt P08659). The assay is described as follows: firefly luciferase enzyme inhibitors, primary screen, biochemical, luminescence, purified enzyme, 2006 set (AID 1141).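 Further: cell-free assay with purified firefly luciferase at 100 ng per well in PBS; test concentration not given here.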 To be noted: SteadyGlo luminescence, 30 min, higher = more signal, called active from +8 up or from −8 down.
Assay [11] has as its system Wnt5a (protein binding on small-molecule microarray). The assay is described as follows: Wnt5a binders on small-molecule microarray, primary screen, biophysical, 635/667 nm fluorescence (AID 1142).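 Further: fluorescence read at 667 nm with signal to noise per printed feature.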 To be noted: 635 nm fluorescence, higher = more signal.
Assay [12] in a line: cell viability in Huh7 cells, primary screen, cytotoxicity control for HCV replication inhibitor project, CellTiter-Glo luminescence, basal, 48 h (AID 1143).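 Further: Huh7 hepatoma cells carrying a hepatitis C replication reporter with no stimulus; test concentration not given here.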 To be noted: Huh7 HCV replicon, higher = more signal, called active from +8 up or from −8 down.
A short description of assay [13]: P. aeruginosa biofilm formation inhibitors, primary screen, PAO1 strain, BacTiter-Glo luminescence, LB-PBS (AID 1144). The following applies: 12 h, higher = more signal.
Assay [14] in a line: CREB reporter modulators without forskolin, primary screen, cell-based, PC12, CRE-LacZ reporter, unstimulated (AID 1145). The following applies: no forskolin, luminescence, 4.5 h, higher = more signal, called active from +8 up or from −8 down.
Assay [15] can be described thus: CREB reporter modulators under forskolin, primary screen, cell-based, PC12, CRE-LacZ reporter, forskolin-stimulated (AID 1146).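 Further: PC12 cells with 6xCRE LacZ reporter stimulated by forskolin 10 µM; beta-galactosidase reporter signal reflecting CREB driven transcription.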 The following applies: luminescence, 4.5 h, higher = more signal, called active from +8 up or from −8 down.
For assay [16], the target named is Streptavidin (Streptomyces avidinii) (UniProt P22629). The assay is described as follows: streptavidin binders on small-molecule microarray, primary screen, artefact control for SMM compound annotation, biophysical, 635/667 nm fluorescence (AID 1147).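 Further: signal reflects streptavidin binding to arrayed compounds as a control protein.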 The following applies: streptavidin binding, higher = more signal.
Assay [17] can be described thus: small-molecule binders of probe aInhba, primary screen, biochemical, small-molecule microarray, 635/667 nm fluorescence (AID 1148).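 Further: score merges 667nm spot fluorescence with signal-to-noise for antibody binding to printed compounds.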 The following applies: higher = more signal.
Assay [18] concerns the target Torsin-1A (Homo sapiens) (UniProt O14656). Kind of assay: torsin A binders from cell lysate, primary screen, small-molecule microarray, wild-type, 635/667 nm (AID 1149). To be noted: COS7 hTOR1A-WT lysate, 635 nm fluorescence, higher = more signal.
For assay [19] the target is unchanged. Kind of assay: small-molecule binders of mutant TOR1A in lysate, primary screen, cell lysate, small-molecule microarray, COS7 lysate, 635/667 nm fluorescence (AID 1150).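 Further: score pools 667 nm emission and signal to noise measuring lysate protein binding.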 The following applies: COS7 hTOR1A mutant lysate, 635 nm fluorescence, higher = more signal.
Assay [20] deals with Sonic hedgehog protein (Shh). The assay is described as follows: small-molecule binders of Shh protein, primary screen, biochemical, small-molecule microarray, 635/667 nm fluorescence (AID 1151).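 Further: Shh protein binding to compounds spotted on small-molecule microarray slides; score combines spot fluorescence intensity with signal-to-noise across triplicate slides.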 The following applies: small-molecule microarray binding, 635 nm fluorescence; higher = more signal.

The structures appear in SMILES notation. The source made the active and inactive calls. Unless noted, how the calls were made is not given here.

Fibroblast growth factor 2 (Homo sapiens), sequence (P09038 whole entry, looked up): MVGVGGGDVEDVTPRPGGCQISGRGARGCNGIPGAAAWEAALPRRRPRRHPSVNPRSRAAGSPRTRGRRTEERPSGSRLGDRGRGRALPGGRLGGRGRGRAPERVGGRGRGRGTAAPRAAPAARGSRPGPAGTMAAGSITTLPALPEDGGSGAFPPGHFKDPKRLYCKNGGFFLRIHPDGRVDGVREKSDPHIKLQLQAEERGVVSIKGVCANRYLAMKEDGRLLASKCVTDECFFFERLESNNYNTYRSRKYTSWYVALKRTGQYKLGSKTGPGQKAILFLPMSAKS
Follistatin (Homo sapiens), sequence (P19883 whole entry, looked up): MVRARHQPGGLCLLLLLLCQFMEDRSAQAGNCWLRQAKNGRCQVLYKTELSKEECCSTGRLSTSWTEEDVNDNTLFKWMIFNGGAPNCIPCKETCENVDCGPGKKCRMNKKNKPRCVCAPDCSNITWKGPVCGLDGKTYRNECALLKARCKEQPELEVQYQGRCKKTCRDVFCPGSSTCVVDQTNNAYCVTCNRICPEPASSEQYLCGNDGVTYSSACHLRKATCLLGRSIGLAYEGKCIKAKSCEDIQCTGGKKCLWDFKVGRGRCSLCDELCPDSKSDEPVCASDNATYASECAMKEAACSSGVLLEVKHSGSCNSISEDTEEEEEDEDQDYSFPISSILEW
Focal adhesion kinase 1 (Homo sapiens), sequence (Q05397 whole entry, looked up): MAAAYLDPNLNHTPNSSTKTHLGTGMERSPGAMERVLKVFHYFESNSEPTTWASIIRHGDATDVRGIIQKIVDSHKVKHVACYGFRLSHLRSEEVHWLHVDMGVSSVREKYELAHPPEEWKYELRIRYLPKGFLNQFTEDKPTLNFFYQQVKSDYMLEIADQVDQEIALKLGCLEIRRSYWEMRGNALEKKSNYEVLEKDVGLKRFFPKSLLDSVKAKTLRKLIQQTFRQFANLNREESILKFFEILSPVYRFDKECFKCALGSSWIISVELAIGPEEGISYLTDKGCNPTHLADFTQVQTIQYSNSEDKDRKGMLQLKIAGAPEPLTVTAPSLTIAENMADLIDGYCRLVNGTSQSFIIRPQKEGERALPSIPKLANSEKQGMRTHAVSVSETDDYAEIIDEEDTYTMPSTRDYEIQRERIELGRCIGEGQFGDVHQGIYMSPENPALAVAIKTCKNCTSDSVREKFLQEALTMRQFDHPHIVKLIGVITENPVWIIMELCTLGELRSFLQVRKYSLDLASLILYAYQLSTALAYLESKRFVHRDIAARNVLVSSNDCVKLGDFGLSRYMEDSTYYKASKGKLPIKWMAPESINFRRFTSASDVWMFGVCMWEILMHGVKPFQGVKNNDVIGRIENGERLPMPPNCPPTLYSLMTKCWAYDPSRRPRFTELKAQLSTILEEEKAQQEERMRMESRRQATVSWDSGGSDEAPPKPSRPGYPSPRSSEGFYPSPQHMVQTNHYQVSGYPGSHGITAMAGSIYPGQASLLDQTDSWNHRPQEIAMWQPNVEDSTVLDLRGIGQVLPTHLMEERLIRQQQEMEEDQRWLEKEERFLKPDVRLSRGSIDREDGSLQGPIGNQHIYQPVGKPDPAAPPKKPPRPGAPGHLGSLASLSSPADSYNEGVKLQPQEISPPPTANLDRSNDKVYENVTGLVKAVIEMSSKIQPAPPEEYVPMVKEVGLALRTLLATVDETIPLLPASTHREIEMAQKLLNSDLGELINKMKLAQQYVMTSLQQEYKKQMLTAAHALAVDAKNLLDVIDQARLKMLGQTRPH
Streptavidin (Streptomyces avidinii), sequence (P22629 whole entry, looked up): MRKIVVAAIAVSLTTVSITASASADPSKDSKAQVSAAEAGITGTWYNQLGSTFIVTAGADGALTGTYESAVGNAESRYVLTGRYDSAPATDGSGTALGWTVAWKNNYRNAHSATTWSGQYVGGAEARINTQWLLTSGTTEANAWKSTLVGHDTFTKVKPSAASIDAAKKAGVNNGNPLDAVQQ
Luciferin 4-monooxygenase (Photinus pyralis), sequence (P08659 whole entry, looked up): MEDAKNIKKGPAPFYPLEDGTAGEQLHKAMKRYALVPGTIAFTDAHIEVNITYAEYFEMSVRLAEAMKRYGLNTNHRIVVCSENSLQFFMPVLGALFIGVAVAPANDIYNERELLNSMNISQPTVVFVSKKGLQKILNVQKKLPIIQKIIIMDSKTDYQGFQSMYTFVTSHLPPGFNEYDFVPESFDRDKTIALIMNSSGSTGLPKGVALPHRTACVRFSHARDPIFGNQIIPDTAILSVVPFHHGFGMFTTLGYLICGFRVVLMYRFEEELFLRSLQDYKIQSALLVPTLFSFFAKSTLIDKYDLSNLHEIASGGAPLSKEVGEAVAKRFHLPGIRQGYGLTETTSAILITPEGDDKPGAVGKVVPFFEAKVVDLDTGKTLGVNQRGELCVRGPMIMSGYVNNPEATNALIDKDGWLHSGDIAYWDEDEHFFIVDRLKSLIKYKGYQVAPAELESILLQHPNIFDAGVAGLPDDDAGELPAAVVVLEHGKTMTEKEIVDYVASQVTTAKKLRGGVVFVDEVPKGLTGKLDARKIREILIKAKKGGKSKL
Torsin-1A (Homo sapiens), sequence (O14656 whole entry, looked up): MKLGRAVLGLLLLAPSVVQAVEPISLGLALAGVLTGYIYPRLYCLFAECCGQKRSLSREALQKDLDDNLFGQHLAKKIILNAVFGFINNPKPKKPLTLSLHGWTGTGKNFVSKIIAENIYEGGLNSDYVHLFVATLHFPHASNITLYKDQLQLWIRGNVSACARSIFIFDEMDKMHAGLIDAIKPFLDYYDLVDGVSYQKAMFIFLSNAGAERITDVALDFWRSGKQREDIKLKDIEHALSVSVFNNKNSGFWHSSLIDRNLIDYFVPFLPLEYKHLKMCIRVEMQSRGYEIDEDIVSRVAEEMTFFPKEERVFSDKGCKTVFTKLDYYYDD

Regarding `CC(C)C(=C=CC[C@H](O)c1ccccc1OCCO)CCO`, the composite z-score stood at 0.526 in [1]; 0.0618 in assay [2]; 0.101 in [3]; 0.217 in assay [4]; 0.0251 in [5]; 0.465 in assay [6]. Moreover, the composite z-score was 0.653 in assay [8]; 0.417 in assay [9]; -0.0207 in assay [11]; -0.366 in assay [16]; -0.101 in assay [17]; -0.0451 in assay [18]. Also, the composite z-score in assay [19] is 0.408; in assay [20], 0.569. Also, the z-score in assay [7] was 0.205; in assay [10] it was 0.27 (inactive); in assay [12] it was -0.334 (inactive); in [13], 0.00427 (inactive); in assay [14] it was 2.14 (inactive); in [15], 1.49 (inactive).

For the compound `COC(=O)[C@@]1(Cc2ccc(OC)cc2)[C@H]2c3cc(C(=O)N4CCCC4)n(CCN4CCOCC4)c3C[C@H]2CN1C(=O)c1ccccc1`, the composite z-score is 0.954 in assay [1]; 1.19 in assay [2]; 1.75 in assay [3]; 0.998 in assay [4]; 0.193 in assay [5]; -0.125 in assay [6]. The composite z-score was -0.499 in assay [8]; 0.76 in assay [9]; 2.64 in assay [11]; 2.02 in assay [16]; 1.75 in assay [17]; 0.27 in [18]. Also, the results for the composite z-score in assay [19] and in assay [20] were 1.71 and -0.641, respectively. Besides, the z-score in assay [7] was 0.892; in [10], 1.12 (inactive); in assay [12] it was -0.267 (inactive); in assay [13], 0.356 (inactive); in [14] it was 0.966 (inactive); in [15] it was 1.64 (inactive).

In the case of `CCCNC(=O)[C@@]1(C)c2ccccc2C(=O)N(Cc2cc(F)cc(C(F)(F)F)c2)[C@H]1c1ccc(CO)cc1`, the composite z-score was 0.858 in assay [1]; -0.331 in assay [2]; -0.527 in [3]; -1.73 in assay [4]; -0.839 in [5]; -0.812 in assay [6]. Also, the composite z-score was -0.662 in assay [8]; 0.932 in assay [9]; -0.283 in [11]; -0.767 in assay [16]; -0.175 in assay [17]; -2.08 in assay [18]. The composite z-score in assay [19] is 0.779; in [20], 0.011. Besides, the z-score in assay [7] is -0.394; in assay [10], 0.942 (inactive); in assay [12], -3.38 (inactive); in assay [13] it was -1.09 (inactive); in assay [14], 0.208 (inactive); in assay [15], -0.173 (inactive).

For `CN1C(=O)C2C=CC(C(O)c3ccc(Br)cc3)N(Nc3ccccc3)C2C1=O` (stereo not given), the composite z-score in assay [1] was -0.233; in [2], -0.426; in assay [3], 0.1; in [4], -0.23; in assay [5] it was -1.12; in [6] it was -1.22. Moreover, the composite z-score was -1.33 in [8]; 0.387 in [9]; -0.323 in assay [11]; -0.524 in assay [16]; -0.0523 in [17]; 0.24 in assay [18]. In addition, the composite z-score in assay [19] was 0.828; in [20], -1.09. Also, the z-score in [7] was -0.101; in assay [10], -1.11 (inactive); in [12] it was 1.06 (inactive); in assay [13] it was -0.595 (inactive); in [14], 1.6 (inactive); in assay [15], 0.127 (inactive).

With `COC(=O)[C@@]1(Cc2ccc(OC)cc2)[C@H]2c3cc(C(=O)N4CCCC4)n(C[C@H](O)CO)c3C[C@H]2CN1C(=O)c1ccccc1`, the composite z-score in [1] is 0.39; in assay [2] it was 0.339; in [3], 0.493; in assay [4] it was 0.276; in assay [5], -0.319; in [6], -0.411. Moreover, the composite z-score is -0.752 in assay [8]; 1.02 in [9]; 0.0149 in assay [11]; 0.528 in assay [16]; 0.0082 in assay [17]; -0.467 in assay [18]. Further, the values for the composite z-score in assay [19] and in assay [20] were 0.354 and -0.666, respectively. Moreover, the z-score in [7] is 0.605; in assay [10] it was 1.84 (inactive); in assay [12], -0.132 (inactive); in [13], -0.389 (inactive); in assay [14], -0.365 (inactive); in assay [15], 0.294 (inactive).
